Source: the supplement of paper PMC12067926
Unmarked numbers belong to inactive results.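 Rule for the calls: active = growth AUC significantly below the DMSO wells by Dunnett test; inactive = the rest.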

Each molecule was assayed on Carnobacterium 1 (Carnobacterium gallinarum) (assay: relative growth (AUC of 72 h growth curve relative to DMSO control, dAUC) (ratio); higher = more growth (less inhibition), active = hit call of the paper). Settings: 20 µM.
Protocol: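 Environmental bacterial isolates (Iceland stream sediment and Silwood Park soil) and whole stream-sediment communities were grown in LB from a 1:100 dilution with each pesticide at 20 µM (1% DMSO). A600 was read hourly for 72 h and the area under a spline-fitted growth curve (AUC) was computed. dAUC is the mean AUC of 3 biological replicates divided by the mean AUC of the DMSO controls. Significance was tested by Dunnett's test against the DMSO control.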
In the case of `CCCCOC(=O)[C@H](C)Oc1ccc(Oc2ccc(C#N)cc2F)cc1`, the relative growth is reported as 0.961. For `COc1cc(C)c(C(=O)c2c(OC)ccc(Br)c2C)c(OC)c1OC`, the relative growth was 1.4. With `COc1ccc(C(=CC(=O)N2CCOCC2)c2ccc(Cl)cc2)cc1OC` (mixture of isomers) the relative growth was 1.56. For `CO/C=C(/C(=O)OC)c1ccccc1COc1cccc(C(F)(F)F)n1`, the relative growth was 0.98. `CC1=NNC(=O)N(/N=C/c2cccnc2)C1` gave a relative growth of 1.3. Molecule `COC(=O)NC(=S)Nc1ccccc1NC(=S)NC(=O)OC` has a relative growth of 0.745. Molecule `CCOP(=S)(OCC)Oc1nc(Cl)c(Cl)cc1Cl` has a relative growth of 1.1. Work on `O=C1C2(Cl)C3(Cl)C4(Cl)C(Cl)(Cl)C5(Cl)C3(Cl)C1(Cl)C5(Cl)C24Cl` (configuration not stated) yielded a relative growth of 0.621. `CC(Oc1ccc(Oc2nc3ccc(Cl)cc3o2)cc1)C(=O)O` (configuration not stated) showed a relative growth of 1.36. `CCN(CC)c1nc(C)cc(OP(=S)(OC)OC)n1` showed a relative growth of 1.07. In the case of `Cc1ccc(/N=C/N(C)/C=N/c2ccc(C)cc2C)c(C)c1`, the relative growth is reported as 1.24. For `CCC(=O)Nc1ccc(Cl)c(Cl)c1`, the relative growth was 0.897. Molecule `CNC(=O)Oc1cccc(/N=C/N(C)C)c1` has a relative growth of 0.892. In the case of `CC(C)N(C(=O)COc1nnc(C(F)(F)F)s1)c1ccc(F)cc1`, the relative growth is reported as 1.04. In the case of `Cc1cc(C)nc(Nc2ccccc2)n1`, the relative growth is reported as 1.1. `CS(=O)(=O)NC(=O)c1cc(Oc2ccc(C(F)(F)F)cc2Cl)ccc1[N+](=O)[O-]` gave a relative growth of 0.908. `CCCCC(C#N)(Cn1cncn1)c1ccc(Cl)cc1` (configuration not stated) showed a relative growth of 0.998. In the case of `C#CCOc1ccc(CCNC(=O)C(OCC#C)c2ccc(Cl)cc2)cc1OC` (configuration not stated), the relative growth is reported as 1.18. `O=C(Nc1ccccc1-c1ccc(Cl)cc1)c1cccnc1Cl` was tested, and the relative growth was 0.968. Molecule `CCc1cnc(C2=NC(C)(C(C)C)C(=O)N2)c(C(=O)O)c1` (configuration not stated) has a relative growth of 1.06. In the case of `CNC(=O)ON=C(C)SC`, the relative growth is reported as 1.18. In the case of `CC(C)N1C(=O)c2ccccc2NS1(=O)=O`, the relative growth is reported as 0.693. `Nc1c(Cl)c(F)nc(OCC(=O)O)c1Cl` was tested, and the relative growth was 1.23. `O=C1C2CC=CCC2C(=O)N1SC(Cl)(Cl)Cl` (configuration not stated) was tested, and the relative growth was 1.19. Molecule `CC(C1CC1)C(O)(Cn1cncn1)c1ccc(Cl)cc1` (configuration not stated) has a relative growth of 1.34. `CSc1nnc(C(C)(C)C)c(=O)n1N` showed a relative growth of 1.38. `CCOCN(C(=O)CCl)c1c(C)cccc1CC` was tested, and the relative growth was 1.
